D2 PAM-1 = positive allosteric modulators of human D2 dopamine receptor | AID 624464 | DiscoveRx D2 beta-arrestin cells, luminescence, 90 min; 100% = 57 uM dopamine signal | 0.23% of 360,000 active | potentiation, % (test concentration not listed); in the data active = potentiation above about 50%; inconclusive = mostly about 30% to 49%
Target sequence (P14416 whole entry, looked up): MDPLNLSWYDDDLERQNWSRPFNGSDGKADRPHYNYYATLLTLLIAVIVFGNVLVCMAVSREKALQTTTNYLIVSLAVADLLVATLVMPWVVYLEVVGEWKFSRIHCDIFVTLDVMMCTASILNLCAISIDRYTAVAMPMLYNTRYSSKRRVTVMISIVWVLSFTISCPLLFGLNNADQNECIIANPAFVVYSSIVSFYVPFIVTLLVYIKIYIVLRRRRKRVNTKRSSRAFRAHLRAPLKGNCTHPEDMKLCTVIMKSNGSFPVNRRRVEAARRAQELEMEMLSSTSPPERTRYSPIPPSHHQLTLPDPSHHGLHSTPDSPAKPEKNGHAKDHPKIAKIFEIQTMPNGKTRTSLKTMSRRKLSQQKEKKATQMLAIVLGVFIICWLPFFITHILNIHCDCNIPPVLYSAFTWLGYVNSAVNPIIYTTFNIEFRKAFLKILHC
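PathHunter beta-arrestin assay in DiscoveRx D2 cells. Compounds were added with an EC20 of dopamine (50 nM final) for 90 min at 37 deg C. Luminescence was read 1 h after detection reagent, with 57 uM dopamine as the EC100 control.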
D2 antagonist = antagonizes the human D2 dopamine receptor | P14416 | HEK293 TREx D2 cells, calcium flux, dopamine EC80 | inhibition, % at 10 µM | 2% of 340,000 active; in the data active = inhibition above about 30%; inactive = below that, where a call was filed; also: 0% is about no effect
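Calcium flux kinetic readout in an inducible HEK293 TREx D2 line plated overnight at 30 C. After 180 s compound exposure, an EC80 dopamine challenge follows with another 180 s kinetic read to detect antagonism.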
D2 ag-1 = human D2 receptor agonism in beta-arrestin assay | DiscoveRx PathHunter D2 beta-arrestin, luminescence, 90 min; 100% = 57 uM dopamine signal | activation, % (test concentration not listed) | 0.084% of 360,000 active | AID 624465; in the data active = activation above about 40%; inconclusive = between about 15% and that limit
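DiscoveRx PathHunter D2 beta-arrestin cells (2,100/well) attached overnight, then compound-stimulated 90 min at 37 C in HBSS/10 mM HEPES/0.1% Tween-20 buffer; beta-galactosidase complementation read by luminescence after 1 h at ambient temperature. Dopamine 57 uM final (EC100) as control.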
D2 ag-2 = D2 dopamine receptor (human) agonism; 0.53% of 340,000 active; activation, % at 2 µM; AID 485358; HEK293 T-REx D2 cells, calcium flux agonist mode; P14416;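 active = activation over 3 SD above normal in the single-dose calcium agonist read, cut at about 30% in these data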; also: 0% is about no effect
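Tetracycline-induced HEK293 T-REx cells with force-coupled D2 receptor, plated overnight at 30 C, loaded with no-wash calcium dye. After a 10 s baseline, compound was pin-added and calcium flux read kinetically for 180 s; calcium rises flagged agonists.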
D2 PAM-2 = positively modulates the human D2 dopamine receptor allosterically. P14416. HEK293 T-REx D2, calcium flux, EC20 dopamine potentiation. potentiation, % at 10 µM. 0.34% of 340,000 active;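 active = potentiation over 3 SD above the plate norm, cut at about 30% in these data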; also: 0% is about no effect
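Tetracycline-induced HEK293 T-REx cells force-coupled to calcium signalling expressed D2; compounds were pin-added after a 10 s baseline, read kinetically 180 s, then an EC20 dopamine challenge followed with a further 180 s calcium read.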
D3 arrestin ag = confirmation of human D3 dopamine receptor agonists, beta-arrestin; shares compounds with D2 ag-2; DiscoveRx D3 beta-arrestin cells, luminescence, 90 min; Potency, µM (highest dose often 76.9 µM), for the others: at the top dose activation, usual class: activators; 4% of 2,300 active; AID 720506;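 also: potency is read from the fitted curve at half-maximal effect; 100% = dopamine control response; nearly all actives have a fitted effect of over 70% in size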
D2 ag-3 = counter-screen for D3 agonists: human D2 dopamine receptor agonism. shares compounds with D2 ag-2. DiscoveRx PathHunter D2 beta-arrestin, luminescence, 90 min; response scale: percent relative to full dopamine signal. 5.9% of 2,300 active. Potency, µM (doses to about 76.9 µM), for inactives: at the top dose activation, actives largely listed as activators; also: potency is read from the fitted curve at half-maximal effect; % of control where 0% means no effect; nearly all actives have a fitted effect of over 70% in size
Active calls of the source: *; ? = inconclusive; · = no result shown; ! = not active in a repeat. In the library only some 2.4% were active in any assay of this set; here they are far more common. Unless noted, calls follow the shape of the dose curve; as a rule, active = well fitted activation curve with a large enough effect; inconclusive = small, poorly fitted or top-dose-only effect; inactive = flat fitted curve, though single readings scatter.

SMILES	D2 PAM-1	D2 antagonist	D2 ag-1	D2 ag-2	D2 PAM-2	D3 arrestin ag	D2 ag-3
Cc1cc(C)n2nc(C(=O)Nc3ccn(Cc4ccccc4C)n3)cc2n1	-1	-8	0	51*	0	2%	-2%
Cc1ccc(N2CCN(C(=O)c3cnn(-c4ccc(F)cc4F)c3C3CCN(C(=O)OC(C)(C)C)CC3)CC2)c(C)c1	·	·	·	3	3	·	·
CCCC(=O)Nc1nnc(S(=O)(=O)N(C)Cc2ccc(Cl)cc2)s1	·	·	·	1	5	·	·
CN(CC(=O)NNC(=O)CNC(=O)c1ccccc1F)S(=O)(=O)c1ccc(Cl)cc1	2	-14	5	4	0	·	·
CCC(C)NC(=O)Cn1c(=O)c2cccn2c2ccc(F)cc21 (stereo unspecified)	·	·	·	-1	1	·	·
O=C(Cn1ccc2ccccc2c1=O)N1CCN(Cc2ccc3c(c2)OCO3)CC1	-4	0	-4	30*	-9	3%	9%
COC(=O)C1=C(C(=O)OC)C(C(=O)OC)C(C(=O)OC)C(C(=O)OC)(C(=O)OC)C(C(=O)OC)=C1C(=O)OC (stereo unspecified)	8	·	-4	·	·	·	·
CN1C/C(=C/c2ccsc2)C(=O)/C(=C/c2ccsc2)C1	-19	44*	1	69*	-23	0%	-2%
O=C(N[C@H]1CCC(=O)N(CCSc2ccc(Br)cc2)CC1)OCc1ccccc1	2	-1	0	0	-16	3%	13%
NC(=O)[C@@H]1[C@@H]2C(=O)N(c3ccc(F)cc3)C(=O)[C@@H]2[C@H]2C=Cc3ccccc3N21	-10	-15	-4	1	12	·	·
O=C(Nc1ccc(Cl)cc1Cl)Nn1cnnc1	-15	-9	-5	1	-2	·	·
CC(=O)N1CCN(C(C)=O)C1c1ccccc1	-1	-12	-3	0	3	·	·
Cc1ccc(S(=O)(=O)Nc2ccc3c(c2)nc(CCN2CCN(c4ccccn4)CC2)n3C)cc1	-25	51*	7	0	-6	8%	25%
C=CC[C@H]1Cc2c(cccc2[N+](=O)[O-])[C@H](CC=C)N1	13	59*	?	36*	·	?	?
CCOC(=O)c1c(C)[nH]c(C)c1S(=O)(=O)N1CCCC(C(=O)Nc2cccc(CC)c2)C1 (stereo unspecified)	·	·	·	0	-3	·	·
O=C1c2cccnc2-c2ncccc21	-1	·	-3	·	·	·	·
Cc1ccccc1NC(=O)Cc1nnc(NC(=O)Nc2ccccc2F)s1	-8	14	3	1	4	·	·
Cc1nn(-c2ccc(C(=O)N3CCN(S(=O)(=O)c4ccccc4C(F)(F)F)CC3)cc2)c(C)c1Cl	3	56*	?	74*	-35	0.79µM*	32µM*
CC(CCc1ccc(O)cc1)NCc1ccc(Br)cc1 (stereo unspecified)	-16	32*	1	39*	-15	?	2%
O=C(CNC(=O)c1ccc(Br)o1)NCC1CCCCC1	-21	-11	-3	0	-5	-5%	-6%
COc1ccc(-c2noc(CC(=O)Nc3cc(OC)ccc3OC)n2)cc1	·	·	·	1	2	·	·
COc1ccc(CNc2nc(-c3ccco3)nn2C(=O)CC(C)C)cc1	·	·	·	-1	17	·	·
Cn1cc(CN2CCCC(C(=O)c3cc(F)ccc3F)C2)c2ccccc21 (stereo unspecified)	-11	-5	-6	0	-16	·	·
O=C(c1ccc(Br)o1)N1CCN(Cc2ccc3c(c2)OCO3)CC1	-14	58*	2	70*	-23	-4%	10%
CCCCN(CC)CCCNC(=S)Nc1ccc2nc(N3CCN(CC)CC3)cc(C)c2c1	-10	41*	4	60*	-28	?	15%
SMILES	D2 PAM-1	D2 antagonist	D2 ag-1	D2 ag-2	D2 PAM-2	D3 arrestin ag	D2 ag-3
COc1ccc(CNCCNC(=O)c2cccs2)cc1OC	-12	39*	-1	60*	-19	-3%	-4%
Cc1ccc(-c2nnn3c2nc(NCc2ccc4c(c2)OCO4)c2ccccc23)cc1	·	·	·	1	·	·	·
O=C(CCN1C(=O)c2ccccc2S1(=O)=O)N1CCN(c2ccccc2)CC1	-28	11	4	0	-6	·	·
C=C(C)c1cccc(C(C)(C)NC(=O)N2CCCC2)c1	-9	-9	-2	0	13	·	·
CCOc1ccc(-c2c(C(=O)N/N=C/c3ccccc3)nnn2-c2nonc2N)cc1	-7	-2	1	4	28	·	·
CC(NCC(O)COc1ccccc1)C1COc2ccccc2O1 (stereo unspecified)	-10	64*	?	65*	-28	8%	15%
CCOc1cc(CN2CCN(C(=O)c3ccco3)CC2)ccc1OC	63*	74*	?	99*	-29	-3%	25µM*
CCCCc1ccc(N/C(N)=N/c2nc(C)cc(C)n2)cc1	-4	43*	?	56*	-14	?	?
COc1ccc(C2=Nc3ccc(OC(F)(F)F)cc3NC(c3cccnc3)=N2)cc1	·	·	·	0	8	·	·
CCC(C)NC(=O)c1cccc(NC(=O)c2nsc3ccccc23)c1 (stereo unspecified)	·	·	·	-1	8	·	·
Fc1ccc(CN2CCN(c3ncccn3)CC2)cc1	25	84*	47*	79*	-19	-5%	?
CC(=NCCc1c(C)[nH]c2ccc(OC(F)(F)F)cc12)C1=C(O)CC(c2ccccc2)CC1=O (stereo unspecified)	2	14	11	4	-3	-4%	1%
COC(=O)c1cc2sc(C)cc2n1Cc1nc(-c2cccc(Br)c2)oc1C	·	·	·	0	20	·	·
CCOC(=O)Nc1ccc2c(CN3CCC(C(=O)OC)CC3)cc(=O)oc2c1	-3	3	1	28	-1	·	·
O=C(C1CC1)N1CCc2cc(Br)cc(S(=O)(=O)N3CCN(c4cccc(C(F)(F)F)c4)CC3)c21	·	·	·	·	8	·	·
Cc1ccc(NC(=O)OCCN2CCN(Cc3ccccc3)CCC2=O)cc1	-5	43*	0	50*	-12	8%	?
Cc1cc2c(cc1S(=O)(=O)NCc1ccc(F)cc1)OCCN2C	·	·	·	1	0	·	·
CCc1ccc(NS(=O)(=O)c2ccc(-c3cc(C)no3)cc2)cc1	·	·	·	1	1	·	·

Screening data: PubChem BioAssay, National Center for Advancing Translational Sciences (NCATS)
